# Reference: PMC13494018
# B1: design_609_7ee6ce64-4629-41e8-bcb4-ba0da017284d_123_dldesign_0_cycle1_af2pred (protein)
# chain: GAKAVAAAAHDGYQAIAEASKDAEELKKAEEAGLKAVEETGKATGDTATAKAAKERLKRYADRELKKSKKKEEEKKKKLLE
# B2: design_609_7ee6ce64-4629-41e8-bcb4-ba0da017284d_143_dldesign_0_cycle1_af2pred (protein)
# chain: EEEKKELLESESYAIQAAHAVAAKDPATAEEAKEAFEYVALVGVEKARELLEKAKTDAESLKAAVAEAKELAKEVKKKLE
# B3: design_609_7ee6ce64-4629-41e8-bcb4-ba0da017284d_187_dldesign_0_cycle1_af2pred (protein)
# chain: AEAEKAKAEEAAKVAEEKIKKVEKLDPKKAEELRKKLKEAMAKPDAYKAVAKVSHDAYEALAEAEWEKRK
# B4: design_609_7ee6ce64-4629-41e8-bcb4-ba0da017284d_250_dldesign_0_cycle1_af2pred (protein)
# chain: MEEVKKKAEKALKEAKAALKEAKALGNEEAIKAAEQAIKFAKKALEYAEKGDLNGAEAYLEAAKHALKVAKDAIKAAKKAA
# B5: design_609_7ee6ce64-4629-41e8-bcb4-ba0da017284d_287_dldesign_0_cycle1_af2pred (protein)
# chain: MLKEEAKKVAEKGKKEGKYEEAIKELSEIAAKAYELAAEKLLDKETKEEGEKYREAARLARELGKELEKAA
# B6: design_609_7ee6ce64-4629-41e8-bcb4-ba0da017284d_297_dldesign_0_cycle1_af2pred (protein)
# chain: SPEEMIKKGKELVEKRLEKAKKTAEEKTPEEAKREAEAAVAFAEGVAEALAKHPEAAAAGEALLKETKEEAEKIIKKAKE
# B7: design_609_7ee6ce64-4629-41e8-bcb4-ba0da017284d_367_dldesign_0_cycle1_af2pred (protein)
# chain: KRKEEQLEKLKKLAEELEKKAKEYEKDKNFKEVAKAYKEAAKKLKEAAKTGDSKVAHEARQKAAEAEWLEKKAK
# B8: design_609_7ee6ce64-4629-41e8-bcb4-ba0da017284d_401_dldesign_0_cycle1_af2pred (protein)
# chain: AIEELIKKGKERGEKAAKRVKEGTMTPEAAKDIFKNIIKELAKAGGEEEGKKIALEGADLLAEADPEFGKKFKKEVEKE
# B9: design_609_7ee6ce64-4629-41e8-bcb4-ba0da017284d_478_dldesign_0_cycle1_af2pred (protein)
# chain: DAVKKAAEEAAKEAAKHPKGEKIAKAIEKGAEVAIKNSDKSFSQAAGDGASTIISLLGKEAGVDAIEAQDYADYWLDLVEKNS
# B10: design_609_7ee6ce64-4629-41e8-bcb4-ba0da017284d_519_dldesign_0_cycle1_af2pred (protein)
# chain: SEEAERELTLAKGYAELAKELAEQGPKAAKSAVKDAEKEAKEAEKIDPEVGKKAKELAEEAKKYVEEKEK
# B11: design_609_7ee6ce64-4629-41e8-bcb4-ba0da017284d_654_dldesign_0_cycle1_af2pred (protein)
# chain: AAAEQAKLKAEAKALMAAMKAAGKAGDVAAVEAAAKAALAKAKELAKIDPALGSKLAAEIHETRAEALSTARKTREEKKKEEELKK
# B12: design_609_7ee6ce64-4629-41e8-bcb4-ba0da017284d_665_dldesign_0_cycle1_af2pred (protein)
# chain: MDEEKLKMAEEEMKEGEKYAKAAKAALKKGDAKKAATLASEALASYNAAAHLYELAGDKEKAKKALEEGKKVVEEVGAAVKA
# B13: design_609_7ee6ce64-4629-41e8-bcb4-ba0da017284d_730_dldesign_0_cycle1_af2pred (protein)
# chain: SEQAKEELEKQEKVKEVAKKVRKALKELEEAGDEEAKKEAEKLRKEASEARLLAADDPEKGLEEMKKVLEKAEKKLKEVKAKL
# B14: design_609_7ee6ce64-4629-41e8-bcb4-ba0da017284d_738_dldesign_0_cycle1_af2pred (protein)
# chain: MEEALARIDAALKRAKELAKEAEKAGDKKAAAEMESAIAFAEQQRENALKGSPEYAKKAAEAAEAYTDRKIKRAEEIRKKK
# B15: design_609_7ee6ce64-4629-41e8-bcb4-ba0da017284d_739_dldesign_0_cycle1_af2pred (protein)
# chain: SEASKAAAEAYEKLAETEYLAKKAKESNAEEAEKYAKEAKEAAKEAIEAAKKAAELAPEGAPLMKKVEEKAKKAAEEAEKYAKKKK
# B16: design_609_7ee6ce64-4629-41e8-bcb4-ba0da017284d_741_dldesign_0_cycle1_af2pred (protein)
# chain: EKELAEEVIKKIKEKAEKAIKEGVSREEAEKVIKEIEELATKASWEAPEYAKELNRAAKEEKKKIKKAVEEREA
# B17: design_609_7ee6ce64-4629-41e8-bcb4-ba0da017284d_829_dldesign_0_cycle1_af2pred (protein)
# chain: LEEELKKAIEEAKKAVKELKEAAKKRPLTPEEIAKLVTKVSNELGKVRFLSAEALVNKKYEKVGEEGRKAAKEIREEAKEAIKLSKEK
# B18: design_609_7ee6ce64-4629-41e8-bcb4-ba0da017284d_830_dldesign_0_cycle1_af2pred (protein)
# chain: MESLKETFEKMAKLVKKFAEYLEKLDPEAGKKTLEILKKGEEAKTPSEAISLVLRAAVYGAKELGKYDKELALEKLEKVFDL
# B19: design_609_7ee6ce64-4629-41e8-bcb4-ba0da017284d_842_dldesign_0_cycle1_af2pred (protein)
# chain: SMREEELEADRKKVDEGAKELKKLGEEAAKKAKTWEEFVKGHKELREKAKEVVDAALPEVKPYAEKAASKVVHDARQKGAENVQKQK
# B20: design_609_7ee6ce64-4629-41e8-bcb4-ba0da017284d_862_dldesign_0_cycle1_af2pred (protein)
# chain: MEVAKLAHEALEAAAEGEAVAKNDPEKREKLRELARKAREAAKKGDVEEAKKLAKEVKKLAKALEKEKKEKEK
# B21: design_609_7ee6ce64-4629-41e8-bcb4-ba0da017284d_900_dldesign_0_cycle1_af2pred (protein)
# chain: GKEMVDKYSKERKKIAEAAKLAKEGKENPETFEKKAEEALKIAEEAAKEGDEGIKFQAENLKAYIEKLRKEK
# B22: design_609_7ee6ce64-4629-41e8-bcb4-ba0da017284d_914_dldesign_0_cycle1_af2pred (protein)
# chain: AEAEELVEKAEERYKKLKERAEKAIKEGNKNELLAVSEAAKHAAEQAEKLAPKTGEKGKEVAKKFKELSKKAEETAKK
# B23: design_609_7ee6ce64-4629-41e8-bcb4-ba0da017284d_960_dldesign_0_cycle1_af2pred (protein)
# chain: DEEAYKKAKERGKKLEEKAKASNAYSAAAYYEAAYESYLQAAKQVRPELAKELKKAAEEAKAKAEEKYAEVAA
# B24: design_609_7ee6ce64-4629-41e8-bcb4-ba0da017284d_962_dldesign_0_cycle1_af2pred (protein)
# chain: AEAEVKAAIEELKAESEKIVEEAKKEMEKHKEDPKKVEEIRKEALKKIRELAKEVAEKTGDWKGASAVVHEAYEKLNEAYKEAIEKAK
# B25: design_609_7ee6ce64-4629-41e8-bcb4-ba0da017284d_985_dldesign_0_cycle1_af2pred (protein)
# chain: SEEVLELGEREAERLKEAGASNRSIGLVLFLAEEAAEGNLEAAEGIFRAARREAEREKEKNPEVGELLEEALERLRKAAE
# B26: design_609_7ee6ce64-4629-41e8-bcb4-ba0da017284d_1000_dldesign_0_cycle1_af2pred (protein)
# chain: GKAIEAQKLVADAFAKYRKGKANPETYEEDKAEARELLREALELDFESAKETAKFLAELAKWQNPEAGKEFAALVEEVIAEVA
# B27: design_609_7ee6ce64-4629-41e8-bcb4-ba0da017284d_1016_dldesign_0_cycle1_af2pred (protein)
# chain: AAADAKAKFDVAFLAAELRASARAAAKANPAAAPAVVDAAAERLRAAGAAGTPEAAAYADAAIARERAWAAAAAAA
# B28: design_609_7ee6ce64-4629-41e8-bcb4-ba0da017284d_1084_dldesign_0_cycle1_af2pred (protein)
# chain: SEKEKEEVLKEAKEVLEKAKKAAEELGDEEAVKRMERRLKRAEEGNLQDAEAALESGKHALENAKKKLKEKEKAA
# B29: design_609_7ee6ce64-4629-41e8-bcb4-ba0da017284d_1088_dldesign_0_cycle1_af2pred (protein)
# chain: NKSKEYSDAMKELVRAAKEAAAAADALGAAKGDPALAQAIKAELEKLVFEAADGDIETAKKLAEEAKKLKEAAEKALA
# B30: design_609_7ee6ce64-4629-41e8-bcb4-ba0da017284d_1105_dldesign_0_cycle1_af2pred (protein)
# chain: DALKEAAEIAAKARELAAELDYLAKKSSPELGKKYAAYAERLRKAVRETRETGVEGAEKTRKELEEVEKEVKEL
# B31: design_609_7ee6ce64-4629-41e8-bcb4-ba0da017284d_1108_dldesign_0_cycle1_af2pred (protein)
# chain: MQEAIDYVKKKGSELIDKLVDDLAAGEEKDDPKIAKEVLEKLEELEKEAKKLSEEAAEEAKKAIETAKRIASNA
# B32: design_609_7ee6ce64-4629-41e8-bcb4-ba0da017284d_1121_dldesign_0_cycle1_af2pred (protein)
# chain: SKEEAIKNIRELRRELREVAEEAMKEVSEEDAKKVRELASKASGKLAEERGLAVSKPELAEEALKNAKEIAEKAIEEVKKIAEKAKK
# B33: design_609_7ee6ce64-4629-41e8-bcb4-ba0da017284d_1124_dldesign_0_cycle1_af2pred (protein)
# chain: MAEAFEFTAEGLRLLAEEKSPEEAEKYNELAEKFEELAERARTGTPEDAKAAREEGNKLVKENSELVFEAKEYKTEKDYEELK
# B34: design_609_7ee6ce64-4629-41e8-bcb4-ba0da017284d_1135_dldesign_0_cycle1_af2pred (protein)
# chain: SAALEHLVESLIENSTKAAEEGTPEVAKLLNAAAAAAKAGDLETALKLADQALALSPPNINVTLARSDARNALELAKK
# B35: design_609_7ee6ce64-4629-41e8-bcb4-ba0da017284d_1161_dldesign_0_cycle1_af2pred (protein)
# chain: GSEEARKLQEEFGEALRRFTAAGRRLVETGREVGERTGDPEIEERARRVAEEGNRRRLEALDAGDVEAILAVADELERATEELL
# B36: design_609_7ee6ce64-4629-41e8-bcb4-ba0da017284d_1172_dldesign_0_cycle1_af2pred (protein)
# chain: MEEVEAFKKEAQKKLDEAVEYALSISDIEKSKKVADLMSEMGKHYSEAYKAMESGEKLEEAKKNIEKAEEYYKKAKEIAEEDEKKKKE
# B37: design_609_7ee6ce64-4629-41e8-bcb4-ba0da017284d_1185_dldesign_0_cycle1_af2pred (protein)
# chain: KSEESKKEAEAAAKAAGEAMAKATGDKATADALAKAMLDALKAGDEAAAVAKRNEAAAIALAADPALAMDVLAEGKAAIVYAKK
# B38: design_609_7ee6ce64-4629-41e8-bcb4-ba0da017284d_1351_dldesign_0_cycle1_af2pred (protein)
# chain: AAAAAAEAARAAAAAAAVAAAAEAKTAEVAKADPSAAPYYADAAGIVVDSAAAALAAAPGAEAAAIAARGVRTINRLAESTIEAIKRR
# Molecular target: VTCN1, Q7Z7D3
# Sequence (Q7Z7D3 whole entry): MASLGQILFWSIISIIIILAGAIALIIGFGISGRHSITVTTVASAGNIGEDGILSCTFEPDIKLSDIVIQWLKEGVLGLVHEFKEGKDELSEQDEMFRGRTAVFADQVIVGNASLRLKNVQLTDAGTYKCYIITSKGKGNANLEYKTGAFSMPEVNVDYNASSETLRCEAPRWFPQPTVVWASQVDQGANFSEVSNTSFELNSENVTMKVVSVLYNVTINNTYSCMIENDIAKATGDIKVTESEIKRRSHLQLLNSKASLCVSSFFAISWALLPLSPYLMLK
row,Binder,binding in a display sort
1,B1,not found (inactive)
2,B2,not found (inactive)
3,B3,not found (inactive)
4,B4,not found (inactive)
5,B5,not found (inactive)
6,B6,not found (inactive)
7,B7,not found (inactive)
8,B8,not found (inactive)
9,B9,not found (inactive)
10,B10,not found (inactive)
11,B11,not found (inactive)
12,B12,not found (inactive)
13,B13,not found (inactive)
14,B14,not found (inactive)
15,B15,not found (inactive)
16,B16,not found (inactive)
17,B17,not found (inactive)
18,B18,not found (inactive)
19,B19,not found (inactive)

row,Binder,binding in a display sort
1,B20,not found (inactive)
2,B21,not found (inactive)
3,B22,not found (inactive)
4,B23,not found (inactive)
5,B24,not found (inactive)
6,B25,not found (inactive)
7,B26,not found (inactive)
8,B27,not found (inactive)
9,B28,not found (inactive)
10,B29,not found (inactive)
11,B30,not found (inactive)
12,B31,not found (inactive)
13,B32,not found (inactive)
14,B33,not found (inactive)
15,B34,not found (inactive)
16,B35,not found (inactive)
17,B36,not found (inactive)
18,B37,not found (inactive)
19,B38,not found (inactive)
